Source: the supplement of paper PMC3334620
In all, about 33,000 sequences were measured (“E-score (-0.5 to 0.5)”: median about -0.012, highest 2% from about 0.29 on). What follows is part of a selection rich in the highest values, with near analogues and random picks from the rest.

The sequences below were run against T1, Ybr033w (UniProt P38073) (assay: PBM E-score (8-mer binding enrichment) (E-score (-0.5 to 0.5)); higher = stronger / more preferred TF binding). Conditions: protein concentration: 200 nM; construct: GST-full length.
T1 sequence: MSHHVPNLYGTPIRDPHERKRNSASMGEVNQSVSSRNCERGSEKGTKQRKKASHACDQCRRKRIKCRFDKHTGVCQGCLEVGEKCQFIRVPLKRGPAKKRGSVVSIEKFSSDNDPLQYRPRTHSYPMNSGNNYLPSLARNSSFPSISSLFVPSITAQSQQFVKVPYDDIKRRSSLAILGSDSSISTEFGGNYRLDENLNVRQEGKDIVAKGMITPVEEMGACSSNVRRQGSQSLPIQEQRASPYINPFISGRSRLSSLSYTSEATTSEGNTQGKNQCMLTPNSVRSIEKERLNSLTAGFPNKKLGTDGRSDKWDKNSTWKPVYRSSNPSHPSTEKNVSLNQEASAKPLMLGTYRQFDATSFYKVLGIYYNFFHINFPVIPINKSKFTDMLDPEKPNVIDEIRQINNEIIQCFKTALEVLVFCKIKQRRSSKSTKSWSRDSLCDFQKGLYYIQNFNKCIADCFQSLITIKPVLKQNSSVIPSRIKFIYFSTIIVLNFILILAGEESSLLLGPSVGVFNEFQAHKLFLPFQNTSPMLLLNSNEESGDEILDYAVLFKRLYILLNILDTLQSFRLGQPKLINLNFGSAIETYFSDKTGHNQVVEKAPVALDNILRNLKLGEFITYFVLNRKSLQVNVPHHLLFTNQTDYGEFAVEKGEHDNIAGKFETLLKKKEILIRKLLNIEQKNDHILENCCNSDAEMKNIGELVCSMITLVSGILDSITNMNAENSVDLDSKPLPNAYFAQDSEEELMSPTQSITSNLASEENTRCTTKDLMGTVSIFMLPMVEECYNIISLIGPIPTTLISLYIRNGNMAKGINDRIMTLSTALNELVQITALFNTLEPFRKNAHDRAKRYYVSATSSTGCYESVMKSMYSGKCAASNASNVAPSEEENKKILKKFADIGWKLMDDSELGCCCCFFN
Procedure: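 Universal 'all 10-mer' protein binding microarrays (Agilent AMADID 015681) probed with GST-tagged S. cerevisiae TFs (full-length or DBD) made by in vitro transcription/translation (PURExpress), about 100-200 nM. Bound TF was detected with fluorescent anti-GST. Each ungapped 8-mer (which stands for itself and its reverse complement) is scored by the PBM enrichment score (E-score), a modified Wilcoxon-Mann-Whitney statistic from -0.5 to +0.5, computed with the Universal PBM Analysis Suite. Scale: above 0.35 generally sequence-specific binding.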

Sequence	PBM E-score
TGTCCACA	0.134
AACCACAT	0.00349
GCGCGCGA	0.111
AGTTGCTC	-0.15
CGTATAAC	0.0815
GGTGCACC	-0.253
CAAGGTCG	-0.0398
CTGGAAAG	-0.189
CAAATACC	0.112
ACTTGGAG	-0.0202
ATTTTTTC	0.316
AAGTAATT	0.331
CACTTGGG	-0.0516
CAGGAACC	-0.122
TGTGGAAA	0.291
CCTTGGGA	0.021
CAGATATA	0.175
TAACAATA	0.273
AAAATTAG	0.179
CTTTAGGC	-0.0153
AATAAATT	0.314
AGAATAAG	0.14
GGCATAAA	0.167
AGAATAAC	0.141
AAGTAATG	0.141

Sequence	PBM E-score
ATTGTCTA	0.144
TCGGAACA	0.387
AGCGGCAT	0.0383
ATATATAT	0.141
ATTCACAG	0.0908
AAATTACG	0.111
CACAATTC	0.16
AATACTCC	0.0328
ATAAACAA	0.326
CTGGCCTA	-0.0592
ACGGGCTA	-0.252
GAGGAACA	0.171
AAAGTTAC	0.224
AGGCAACT	0.174
CCCAGTGA	-0.194
ATTACAAT	0.0893
ACTAAATC	0.278
CATGTAAG	-0.0133
GACAGAGA	-0.066
AGAATTAC	0.181
AACTATAG	0.104
AAGATTAA	0.289
AGTAATTG	0.129
AATTAATG	0.273
ATAATTCG	0.294

Sequence	PBM E-score
AAAATTTG	0.263
GAATAAGC	0.189
AATCTTCG	0.0477
ATCCATGA	-0.0662
AGATAGGA	0.00058
GCATCACA	0.215
GTGCCACA	-0.302
ATTGGTGC	0.0298
AATTAACC	0.158
CAGCCTAG	0.0256
GAATTTCC	0.343
GAAGGCTA	0.0975
GAATCCGA	-0.108
GACTTATA	0.293
TAACCTCA	0.0768
TAATGGAA	0.184
CGAGTGGC	-0.32
AATTTCCC	0.226
CGGTTCTA	0.0953
CTATATAG	0.0604
GATCGACC	0.0146
CGGTGATA	0.178
GAAATTGA	0.289
ACGCGACC	-0.208
GACAAATC	0.24

Sequence	PBM E-score
GCAAATAA	0.322
AACAACTT	0.291
ATTCCGAG	0.242
AATATTGT	0.298
ACGTACGA	-0.182
AATAGTGT	0.289
CTCTGGCC	-0.15
AGTTTTTC	0.295
ATGGAATA	0.316
CAGTGCCG	-0.105
ACTTTTAG	0.0501
AAGGAAAC	0.0412
GGATATTA	0.144
ATTAGTTG	0.265
ACCCAGGG	-0.287
ACCTGCGG	-0.146
AAAGGATG	0.163
AAGAATAG	0.204
GTCAAGAA	0.146
AAATCGCT	-0.173
CCTGAATA	0.186
TCTGTCCA	-0.0429
CTCCTCGC	-0.257
ATAGTGCG	0.0631
GATCAATA	0.329

Sequence	PBM E-score
AATGCATG	0.0293
CTTCAGCC	-0.13
ACCGGAAA	0.151
ATAAAATA	0.344
CCGACTCC	-0.185
AATTATAC	0.284
AGGAATCG	0.116
ATAGTAAA	0.277
CATTCTGC	0.09
ATATTATC	0.265
GAGAGGTA	-0.223
ATAATTCC	0.348
AGCTGGCC	-0.179
TCCTCGAA	0.126
GTGGAAAA	0.298
ACGAATAC	0.0881
CTATTTAA	0.022
AATCGTCA	-0.0213
AAATGTTG	-0.0479
AACCAAAT	0.228
TCTTATAA	0.0725
ATGATTCA	0.127
CAATATAA	0.284
GATAAATC	0.304
GATACATC	-0.0274

Sequence	PBM E-score
ATACAAAC	0.306
CTTTCTCC	-0.103
ACTTATGA	0.171
GGGACCCC	-0.33
AACAAATT	0.374
ACAAATAA	0.265
TCCTTTAA	0.132
CAATATAG	0.115
CGAAAATC	0.222
AAATAAGT	0.295
ACGGAAAA	0.422
GATATACA	0.144
ATTAAAGA	0.327
CCTGAGAC	-0.235
CATAACTC	0.0871
CGTTCTTA	0.0158
CGGAGAAG	-0.166
CCACTACC	-0.149
AGGATTAC	0.106
ATTCTGAA	0.187
ATATTTCC	0.349
ATTTCCTG	0.3
AATGGTCA	0.205
CCATACGA	0.0671
AAAACTTA	0.362

Sequence	PBM E-score
AAAGCTTG	0.147
GCACTTCA	0.0397
GAATATAA	0.131
ATTCTCCC	0.14
AGCACTGC	-0.022
ATATTACA	0.256
GTGCGACA	-0.235
AATTTTGT	0.215
GGGGAAAA	0.208
ATTCGAGA	0.023
GACGTCAA	-0.013
AGATCTTC	0.137
CGTGTGAG	-0.225
TCGGAAGA	0.193
ACTGGATG	-0.0668
GTGTTAGA	0.0758
GCGTTCAC	-0.0913
TCAGAAAA	0.0198
CAAGCGTA	0.093
CCTAACGA	-0.0133
ACTTCATG	-0.118
GTGTATTA	0.28
AGAAATTC	0.178
CAGGCTGA	-0.237
AACAATTC	0.205

Sequence	PBM E-score
GCATCGAC	-0.0951
CAATGCTA	0.115
CATTGTTC	0.31
AGAACAGG	-0.125
CGGGAACA	0.331
CGCGATCA	0.0933
GCATTATA	0.0824
ATGTTAAA	0.289
ACCAATAA	0.107
TATTAACA	0.291
AATATCAG	0.299
CGTGAACA	0.00947
AACTTAAG	0.0775
ATAATACA	0.305
AGTAGTAT	0.185
CAGTCACG	-0.248
AAGCAACC	0.0073
AGCACAGC	0.0732
GTGCGCAC	0.0505
CATATTAC	0.17
AACACTCA	0.13
ATGGAAAA	0.32
ATCTATCA	0.302
ACCTTTTA	-0.0294
TATTTGGA	0.082

Sequence	PBM E-score
TAGCGTGA	0.00864
TCCCTACA	-0.0308
AATTGTAC	0.337
CAATGAAG	0.0396
AAACGCAG	-0.0761
ATATAAAC	0.142
CCGGAAAC	0.14
GGTGGAAA	-0.00937
CAAGCCAG	-0.0473
AGATGCAG	0.0243
AGGACAAC	0.0906
TCATAACA	0.23
ATCAATTG	0.252
GGGGAACA	0.00453
GGAAAATA	0.414
ACACCTGA	-0.0619
ATAATCAT	0.292
CGAATAAA	0.145
AATTTCTA	0.209
ATAGTGGA	0.0933
GTACCGAC	-0.275
ACTTACTC	0.0333
GAAAATAC	0.252
CAGGCAAC	-0.0967
GACATCAA	0.0415

Sequence	PBM E-score
AATATTGC	0.223
GTAGATAA	0.333
AAAATACA	0.254
TCGTTGAA	0.122
ATGGAAAG	0.122
ATTATAAG	0.237
TATATACA	0.24
ATTAAAAA	0.297
ATTCCACG	-0.0625
CACTCGCA	-0.00609
TATATATA	0.28
ATTTTCCC	0.386
AGAAAATC	0.232
AAATCGAC	0.142
ATTAACAG	0.0928
GTACAGAC	-0.1
ATAAAAAA	0.164
CGCTGCAG	-0.12
GATGTTCA	-0.079
GAAAAAAC	0.265
AACTTATA	0.353
CATTTCTC	0.176
GAATTAAC	0.249
CAAATATA	0.281
GAAAGCCA	-0.136

Sequence	PBM E-score
CTGTTAAA	0.109
AGTGGCTG	-0.145
GAAAAACA	0.295
AGTAATAC	0.222
ACATAAGC	0.0339
ATATTCCG	0.428
GTAATTTA	0.218
ATTCTTCA	0.129
GATTATAA	0.172
AATCAAGC	0.0885
ATGCACGA	-0.021
GGATCTAA	-0.0711
GCGCGAGC	-0.21
CAAGTGGC	0.0512
CAGTAATG	0.282
AATTAATT	0.214
ATCCACAT	0.224
ATTCTTAA	0.0371
AAATATCT	0.295
AATTAATC	0.341
TTCGCAAA	0.225
ATAAATGC	0.0963
AGTAGTTG	0.176
ACCTTGGC	-0.0759
TGGAACAA	0.434

Sequence	PBM E-score
TAATTATA	0.382
GTTAGTTA	0.262
AACTACTA	0.298
ATTCAACG	0.114
AGCCCAGC	-0.2
CTATTCAA	0.0501
AGCCCTCG	-0.314
GAAGAGCC	-0.13
AATCCAAG	0.228
TCTAAGCA	-0.00029
ATTTCCGC	0.15
TAGATTCA	0.0876
CCAGAAAG	0.171
GTAAGTCA	0.0193
CGTTAATA	0.166
ATCTACTC	0.127
AACATATA	0.298
AAAACTAA	0.328
AGTGAAAA	0.183
AGCTTAGA	-0.0294
ACAATTAC	0.202
AAATTATT	0.417
TCCCTAAA	0.0945
GTTAATCA	0.277
CACCTCAC	0.0264

Sequence	PBM E-score
CAGGTGAA	0.0712
ATCTAGAA	0.214
CTTAATAA	0.182
ATGAGGGG	-0.206
AATACTCT	0.298
TAAGGTCA	0.028
GGGTAAGA	-0.154
AAACGGAA	0.341
GATACAAA	0.277
CCTACCGC	-0.292
ATATATTC	0.326
ATTAACTA	0.181
CCCGGAAA	0.192
CGGTTGCA	-0.122
ACCGACCT	-0.172
ACAGGTAC	-0.0953
GTGGTAGA	-0.158
AGAGTAGG	0.0322
GAACATCC	0.303
GAAACTTA	0.332
GGCTACCA	-0.203
GTTCCGAA	0.29
GAGTGAAA	0.129
ATCAATAA	0.321
AATAGTTG	0.207

Sequence	PBM E-score
ATAAGGAT	0.297
AAGAATGC	0.142
CCGGGCAG	-0.122
GTCCTTCA	-0.0408
ATACAAAA	0.311
CAGGAACA	0.401
CCACCCTC	-0.0745
ATAACTGC	0.193
AGTATTTC	0.34
AACGATGG	-0.0425
GATAATCC	0.375
AATATTCG	0.161
CGGTGAGC	-0.26
CGGAGGGA	-0.057
TAAACTCA	0.147
CGATATTC	0.123
CTTTTCGC	0.241
CCCGGGAG	-0.0399
CCCGGTTC	-0.0468
